Results: the OligoGym collection

Each sequence was assayed against CCL13 (assay: pooled miR-30 sensor sort-seq; sequence = guide strand). Details: shRNA.
Also: reference of the scale not given here.

Row | Sequence | sensor-assay potency score (higher = more potent)
1 | TGAAGCAGCAAGTAGATGGGAC | -0.203
2 | AAGGAGATCTTCTTACTGCTAA | -0.229
3 | ATTCTGGACCCACTTCTCCTTT | -1.22

What follows are sequences tested against CCL23 in the same assay as above. Details: shRNA.

Row | Sequence | sensor-assay potency score (higher = more potent)
4 | TCCAAGGGCAGTAACAAGCATG | -1.61
5 | TAGTAGCATGGAATCTGTCCAG | -0.782
6 | TTGGAGCACTCGCTGTTCGTTT | -0.72
7 | TGAACTCTGTCTCTGCATCTTT | -0.137
8 | AGTAGCATGGAATCTGTCCAGA | -1.79
9 | TCTGCATCTTTTGTGACCCGGG | -0.271
10 | TCTCACGCAAACCTGAACTTGC | -0.191
11 | TTCAAAGTAACTCTCCAGGAGT | -0.524
12 | TTTGACATCATGAACTCTGTCT | 0.483
13 | TCTGTCTCTGCATCTTTTGTGA | -0.455
14 | TGAACTTGCTTATCACTGGGGT | 0.574
15 | TCATGAACTCTGTCTCTGCATC | -0.664

Each sequence was assayed against CCL26 in the same assay as above. Details: shRNA.

Row | Sequence | sensor-assay potency score (higher = more potent)
16 | TTGTGGCTGTATTGGAAGCAGC | -1.27
17 | TGGATGGGTACAGACTTTCTTG | -1.49
18 | TTGGATATGTCACTCCCACGTG | -0.51
19 | TTGGTAGTGAATATCACAGCCC | -0.403
20 | TTCTTGCCTCTTTTGGTAGTGA | -0.89
21 | TATTGGAAGCAGCAGGTCTTGG | -1.48
22 | TAGCTTCGCACCCAGGTCCAGG | -1.45
23 | TAGTGAATATCACAGCCCGCTG | -1.27
24 | TTTTGGTAGTGAATATCACAGC | -0.793
25 | TCTTTTGGTAGTGAATATCACA | -1.4

What follows are sequences tested against CCL28 in the same assay as above. Details: shRNA.

Row | Sequence | sensor-assay potency score (higher = more potent)
26 | TTAACAGTATGGTTGTGCGGGC | -0.737
27 | AATATGATGTGAAACCTCCGTG | 0.282
28 | ATATGATGTGAAACCTCCGTGC | -0.448
29 | TGCACTTTCATCCACTGCTTAA | -1.51
30 | TTGCACTTTCATCCACTGCTTA | -0.197
31 | TTTCTTGGCAGCTTGCACTTTC | 0.0736
32 | TTTTCTTGGCAGCTTGCACTTT | -0.496
33 | TCCTGTGGCAAACATTTCCTTT | -1.54
34 | TTGCCATGGTGTTTCTTCCTGT | -0.322
35 | TTCTTCTGCGCTTGACATGAAG | -1.32
36 | TGATGTGAAACCTCCGTGCAAC | -1.14
37 | ACACATATTCACTCTTTCCAGG | -1.19

The sequences below were run against CCNA1 in the same assay as above. Details: shRNA.

Row | Sequence | sensor-assay potency score (higher = more potent)
38 | TGAGTATCTGACAAGCATCGGG | 0.0337
39 | TATATCTCTTCATATTTCGAAG | -1.14
40 | TTGCTTGCTGAGGTCGATGGGG | -0.835
